Screens deposited in PubChem by National Center for Advancing Translational Sciences (NCATS).
This is a sample that favours compounds with a hit; in the whole collection about 7.4% have one here.
NPC1 promoter act – qHTS Assay for NPC1 Promoter Activators; Huh7 NPC1 promoter luciferase reporter, 24 h; Potency, µM (titrated, usually from 9.22 µM), for the others: at the highest dose activation, most hits filed as activators; actives 2.4% (n = 320,000); further: % of control where 0% means no effect; nearly all actives have a fitted effect of over 60% in size
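Luminescence from an NPC1 promoter-driven luciferase reporter in stably transfected Huh7 cells was measured after 24 h compound treatment at 37 °C, followed by 10 min ambient incubation with luciferase detection reagent.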
SMN2 splice enh – qHTS Assay for Enhancers of SMN2 Splice Variant Expression | HEK293 SMN2-luciferase splicing reporter, luminescence, 30-36 h | actives 2.8% (n = 210,000) | Potency, µM (series often up to 46.1 µM), without a hit: top-dose activity change, positive = activation, most hits filed as activators; further: % of control where 0% means no effect; nearly all actives have a fitted effect of over 55% in size
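HEK293 cells carry an SMN2 minigene-luciferase reporter in which exon 7 inclusion puts luciferase in frame. Cells were seeded at 2000 cells/well, attached for 10-12 hours, then exposed to compounds for 30-36 hours at 37C before ONE-Glo luminescence.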
FLuc counter – qHTS profiling assay for firefly luciferase inhibitor/activator using purifed enzyme and Km concentrations of substrates (counterscreen for miR-21 project); AID 588342, 2011; Potency, µM (doses to about 57.5 µM), for the others: at the highest dose activity change, negative = inhibition, usual class: inhibitors; purified FLuc, Km substrates, luminescence inhibition; actives 6.9% (n = 360,000); Luciferin 4-monooxygenase (Photinus pyralis), P08659;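 further: plate controls were vehicle for no effect and reference inhibitor for full effect; nearly all actives have a fitted effect of over 55% in size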
Target sequence (P08659 whole entry, looked up): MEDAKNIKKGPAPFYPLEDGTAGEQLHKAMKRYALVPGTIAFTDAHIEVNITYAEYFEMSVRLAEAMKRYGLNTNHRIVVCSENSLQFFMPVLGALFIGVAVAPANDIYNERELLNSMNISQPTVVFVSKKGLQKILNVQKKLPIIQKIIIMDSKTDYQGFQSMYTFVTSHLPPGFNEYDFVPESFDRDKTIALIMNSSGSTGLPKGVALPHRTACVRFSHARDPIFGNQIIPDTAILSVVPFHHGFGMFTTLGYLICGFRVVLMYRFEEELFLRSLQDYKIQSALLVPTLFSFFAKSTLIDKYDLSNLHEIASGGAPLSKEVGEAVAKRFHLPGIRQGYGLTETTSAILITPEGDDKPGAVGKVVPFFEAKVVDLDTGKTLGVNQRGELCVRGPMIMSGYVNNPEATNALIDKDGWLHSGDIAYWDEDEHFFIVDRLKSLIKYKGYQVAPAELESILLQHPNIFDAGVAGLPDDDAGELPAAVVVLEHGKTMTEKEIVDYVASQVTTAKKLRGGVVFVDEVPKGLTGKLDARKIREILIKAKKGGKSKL
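Purified P. pyralis luciferase, 10 nM final, with Km-level 10 uM D-luciferin and 10 uM ATP in 50 mM Tris acetate pH 7.5, 10 mM Mg acetate, 0.01% Tween-20, 0.05% BSA; 6-point qHTS titration about 60 µM downward; luminescence read.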
Rab9 prom act – qHTS Assay for Rab9 Promoter Activators. Huh7 Rab9 promoter-luciferase reporter, luminescence, 24 h. Potency, µM (top dose mostly 9.22 µM), for the others: at the highest dose activation, negative = inhibition, most hits filed as activators. actives 2.8% (n = 320,000). AID 485297, 2010; further: % of control where 0% means no effect; nearly all actives have a fitted effect of over 60% in size
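Using Huh7 cells stably transfected with Rab9 promoter–luciferase, compounds were incubated 24 h at 37 °C, 5% CO2; luciferase luminescence was read 10 min after reagent addition.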
ELG1 genotox – qHTS screen for small molecules that induce genotoxicity in human embryonic kidney (HEK293T) cells expressing luciferase-tagged ELG1. HEK293T ELG1-luciferase reporter, luminescence, 16 h. Potency, µM (series often up to 46 µM), for inactives: at the top dose activity change, positive = activation, most hits filed as activators. actives 1.3% (n = 330,000); further: % of control where 0% means no effect; nearly all actives have a fitted effect of over 60% in size
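Cells (2,000/well) expressing the ELG1-luciferase fusion are dosed by pin tool and kept 16 hr at 37 °C, 5% CO2. Signal comes from ONE-Glo luciferase reagent after 30 min at room temperature.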
* marks the source's active call; other numbers are inactive results; ? = inconclusive; . = not tested or not shown; [ ] = dose if it differs, or a comment. The call rests on the fitted dose curve; in most records, active means well fitted curve in the direction sought with a large enough effect; inconclusive means small, poorly fitted or top-dose-only effect, or another doubt; inactive means no such curve, though single readings can be large; an effect the other way counts as inactive or inconclusive. Potency means the concentration at half of the fitted maximal effect.

SMILES | NPC1 promoter act | SMN2 splice enh | FLuc counter | Rab9 prom act | ELG1 genotox
CCOC(=O)Nc1ccc(NC(=O)c2ccccc2F)cc1 | ? | ? | ? | 3.55µM* | ?
COc1cccc(NC(=O)Nc2cc(C)ccc2F)c1 | 28.6% | 22.3% | 23.9µM* | 19.6% | 6.6%
COc1cc(Nc2cc(C)nc3ncnn23)cc(OC)c1OC | -1.4% | 14.1µM* | -0.8% | -2.4% | ?
O=C(NCCS(=O)(=O)NCCc1ccccc1)c1ccc2c(c1)OCO2 | 4.47µM* | . | 12µM* | 3.16µM* | 2.06µM*
O=C(O)/C=C\c1ccc(O)c(O)c1 | . | -2.4%[20.6 µM] | . | . | .
CCc1nnc(NC(=O)CN2CCN(Cc3ccc(C)cc3)CC2)s1 | -4.0% | . | 1.8% | 0.5% | 0.1%
CN1CCN(c2ncnc3c2cnn3-c2ccc(Cl)cc2)CC1 | ? | 0.4% | 0.953µM* | 0.398µM* | ?
Cc1cccc(-n2ncc3c(N)ncnc32)c1 | ? | 5.4% | ? | ? | ?
CCOC(=O)c1c(NC(=O)c2cc(OCC)c(OCC)c(OCC)c2)sc2c1CCCCC2 | . | -2.8% | -0.2% | . | .
O=C(NCc1cc(C(F)(F)F)cc(C(F)(F)F)c1)C1CC(c2ccccc2C(F)(F)F)=NO1 (configuration not stated) | -1.6% | . | 0.1% | -1.9% | -1.6%
O=C(CSc1nncc2ccccc12)Nc1cccc(O)c1 | -2.5% | . | ? | -0.9% | -2.1%
COc1ccc(/C=N/Nc2nc(C(=O)O)cs2)cc1 | ? | . | 0.675µM* | ? | 5.8%
COc1ccccc1-c1nnc(SCC(=O)N2CCCC2)o1 | 25.2% | . | -17.8% | 17.1% | ?
Cc1cccc(-c2nc(C#N)c(NCC3CCCO3)o2)c1 (configuration not stated) | 2.82µM* | . | 12µM* | 2.51µM* | ?
N#Cc1ccccc1NC(=O)C(=O)NCCc1csc(-c2ccc(F)cc2)n1 | -4.0% | . | -0.6% | -5.3% | .
O=C(CSc1ncccn1)c1ccccc1Br | 1.3% | 12.6µM* | ? | 2.7% | 17.0%
COC1=C(Nc2ccccc2OC)C(=O)c2ccccc2C1=O | -0.5% | . | ? | 11.9% | -7.7%
CC(=O)Oc1ccc(/C=C2/Oc3ccccc3C2=O)cc1 | 17.5% | . | 3.79µM* | 12.8% | ?
Cc1nn(-c2ccc(N3CCCC3)nn2)c(C)c1CCC(=O)NCc1ccccc1F | . | . | -8.0% | . | .
Cc1cc(/C=N/NC(=O)c2nn(C)cc2Cl)c(C)n1-c1cccc(Br)c1 | -2.2% | -20.4% | 23.9µM* | -5.4% | 3.8%
CC(C)c1ccc2c(c1)[C@H]1OCC[C@H]1[C@@H](c1cccs1)N2 | -14.0% | -40.5% | 9.53µM* | -13.1% | 0.8%
C=CCN=c1scc(-c2ccc(F)cc2)n1/N=C/c1ccccn1 | 23.5% | 399.5% | 13.5µM* | ? | 22.1%
CC(C)NS(=O)(=O)c1ccc2c(c1)NCC2 | -2.3% | 12.9% | -2.0% | -0.4% | 1.7%
CC(NC(=O)/C(=C\c1cccc([N+](=O)[O-])c1)NC(=O)c1ccco1)C(=O)O (configuration not stated) | -1.3% | -20.7% | 15.1µM* | 2.2% | -0.9%
Nc1ccc(-c2cnc(-c3ccc(N)cc3)nc2)cc1 | 1.12µM* | 3.55µM* | 3.38µM* | 1.58µM* | ?
SMILES | NPC1 promoter act | SMN2 splice enh | FLuc counter | Rab9 prom act | ELG1 genotox
Cc1ccc(NC(=O)NCc2cccn2C)cc1C | 3.98µM* | . | ? | ? | ?
COc1cccc(/C=N/Nc2ccccc2C(=O)O)c1O | 0.562µM* | . | 1.35µM* | 0.398µM* | 4.11µM*
Cc1nc(N)nc(N/N=C/c2ccccc2)n1 | 10.2% | . | -17.0% | 2.3% | 11.9%
CC(C)c1ccc(Nc2nc3ccc(C(=O)c4ccccc4)cc3n3cnnc23)cc1 | . | . | -4.7% | . | .
CC(C)(C)C(=O)CN1C2=NCCCN2c2ccccc21 | -2.6% | . | 2.5% | 5.5% | -7.9%
O=C(/C=C\Nc1ccccn1)c1ccccc1 | 0.631µM* | 2µM* | 0.675µM* | 0.355µM* | 0.517µM*
COc1ccc(Cn2c(=O)n(Cc3ccco3)c(=O)c3oc4ccccc4c32)cc1 | . | . | -5.4% | . | .
CCn1ccnc1CN(C)Cc1nc(Cc2cccc(C(F)(F)F)c2)no1 | -1.0% | . | 6.4% | 1.5% | -4.0%
